# Article PMC11006913
# Numbering of substitutions follows the chain as printed.
# Columns and labels:
# Assay in all cases: PBM; 200 nM protein, PBS
# Settings in all cases: dsDNA, one strand shown
# NKX2-5 [1] = target: NKX2-5 (Homo sapiens, UniProt P52952 125-210, R139K)
# NKX2-4 [2] = target: T1, NKX2-4 (Homo sapiens, UniProt Q9H2Z4 175-261, T231S)
# T1 sequence: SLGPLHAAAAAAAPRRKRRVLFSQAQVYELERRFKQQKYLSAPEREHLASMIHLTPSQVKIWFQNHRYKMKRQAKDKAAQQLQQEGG
# NKX2-6 [3] = target: T2, NKX2-6 (Homo sapiens, UniProt A6NCS4 118-204, R150C)
# T2 sequence: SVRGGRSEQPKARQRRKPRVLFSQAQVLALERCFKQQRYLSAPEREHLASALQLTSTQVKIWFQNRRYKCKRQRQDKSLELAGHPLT
# NKX2-6 [4] = target: T3, NKX2-6 (Homo sapiens, UniProt A6NCS4 118-204)
# T3 sequence: T2 sequence with C33R
# NKX2-6 [5] = target: T4, NKX2-6 (Homo sapiens, UniProt A6NCS4 118-204, F151L)
# T4 sequence: T2 sequence with C33R, F34L
# NKX3-2 [6] = target: NKX3-2 (Homo sapiens, UniProt P78367 192-278, P234S)
# NKX2-5 [7] = target: NKX2-5 (Homo sapiens, UniProt P52952 125-210)
# NKX3-2 [8] = target: NKX3-2 (Homo sapiens, UniProt P78367 192-278)
# HOXA2 [9] = target: HOXA2 (Homo sapiens, UniProt O43364 129-215, R185T)
# HOXA2 [10] = target: HOXA2 (Homo sapiens, UniProt O43364 129-215, R185K)
# HOXA2 [11] = target: HOXA2 (Homo sapiens, UniProt O43364 129-215, Y150S)
# HOXA2 [12] = target: HOXA2 (Homo sapiens, UniProt O43364 129-215)
# PRRX1 = PRRX1 (Homo sapiens, UniProt P54821 80-166, F113S)
# HOXB6 [13] = target: HOXB6 (Homo sapiens, UniProt P17509 132-218, K202E)
# HOXB6 [14] = target: HOXB6 (Homo sapiens, UniProt P17509 132-218)
# NKX2-4 [15] = target: T5, NKX2-4 (Homo sapiens, UniProt Q9H2Z4 175-261, R246Q)
# T5 sequence: T1 sequence with S57T, R72Q
# Chain of HOXA2 (Homo sapiens, UniProt O43364 129-215, Y150S) (O43364 129-215 Y150S): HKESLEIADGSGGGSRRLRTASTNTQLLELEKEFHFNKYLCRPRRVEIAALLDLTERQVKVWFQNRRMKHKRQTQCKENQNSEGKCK
# Chain of NKX2-5 (Homo sapiens, UniProt P52952 125-210, R139K) (P52952 125-210 R139K): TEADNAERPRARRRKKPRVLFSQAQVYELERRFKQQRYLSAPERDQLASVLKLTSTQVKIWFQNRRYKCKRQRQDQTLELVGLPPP
# Chain of NKX2-5 (Homo sapiens, UniProt P52952 125-210) (P52952 125-210): as the sequence (P52952 125-210 R139K) above, with K15R counted along it
# Chain of PRRX1 (P54821 80-166 F113S): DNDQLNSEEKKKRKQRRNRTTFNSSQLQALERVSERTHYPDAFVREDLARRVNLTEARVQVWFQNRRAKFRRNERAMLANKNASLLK
# Chain of HOXA2 (Homo sapiens, UniProt O43364 129-215, R185K) (O43364 129-215 R185K): as the sequence (O43364 129-215 Y150S) above, with S22Y, R57K counted along it
# Chain of HOXA2 (Homo sapiens, UniProt O43364 129-215) (O43364 129-215): as the sequence (O43364 129-215 Y150S) above, with S22Y counted along it
# Chain of HOXA2 (Homo sapiens, UniProt O43364 129-215, R185T) (O43364 129-215 R185T): as the sequence (O43364 129-215 Y150S) above, with S22Y, R57T counted along it
# Chain of NKX3-2 (Homo sapiens, UniProt P78367 192-278, P234S) (P78367 192-278 P234S): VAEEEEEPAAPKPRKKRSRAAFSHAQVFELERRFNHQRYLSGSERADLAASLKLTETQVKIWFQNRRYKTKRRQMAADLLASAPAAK
# Chain of NKX3-2 (Homo sapiens, UniProt P78367 192-278) (P78367 192-278): as the sequence (P78367 192-278 P234S) above, with S43P counted along it
# Chain of HOXB6 (Homo sapiens, UniProt P17509 132-218, K202E) (P17509 132-218 K202E): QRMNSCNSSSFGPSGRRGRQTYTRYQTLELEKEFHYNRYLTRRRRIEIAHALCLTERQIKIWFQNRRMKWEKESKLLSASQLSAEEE
# Chain of HOXB6 (Homo sapiens, UniProt P17509 132-218) (P17509 132-218): as the sequence (P17509 132-218 K202E) above, with E71K counted along it
sequence,measurement,setting,value
TAAGTACA,binding signal,NKX2-5 [1],"12.4 upbm affinity estimate (log intensity, higher = more binding, comparable within an allelic series)"
same,binding signal,NKX2-4 [2],"12.8 upbm affinity estimate (log intensity, higher = more binding, comparable within an allelic series)"
same,binding signal,NKX2-6 [3],"11.9 upbm affinity estimate (log intensity, higher = more binding, comparable within an allelic series)"
same,binding signal,NKX2-6 [4],"13.3 upbm affinity estimate (log intensity, higher = more binding, comparable within an allelic series)"
same,binding signal,NKX2-6 [5],"10.5 upbm affinity estimate (log intensity, higher = more binding, comparable within an allelic series)"
same,binding signal,NKX3-2 [6],"12.6 upbm affinity estimate (log intensity, higher = more binding, comparable within an allelic series)"
same,binding signal,NKX2-5 [7],"12.4 upbm affinity estimate (log intensity, higher = more binding, comparable within an allelic series)"
same,binding signal,NKX3-2 [8],"12.6 upbm affinity estimate (log intensity, higher = more binding, comparable within an allelic series)"
CCGAGGTC,binding signal,NKX2-5 [1],"8.47 upbm affinity estimate (log intensity, higher = more binding, comparable within an allelic series)"
same,binding signal,HOXA2 [9],"6.93 upbm affinity estimate (log intensity, higher = more binding, comparable within an allelic series)"
same,binding signal,HOXA2 [10],"10.2 upbm affinity estimate (log intensity, higher = more binding, comparable within an allelic series)"
same,binding signal,HOXA2 [11],"10.4 upbm affinity estimate (log intensity, higher = more binding, comparable within an allelic series)"
same,binding signal,HOXA2 [12],"7.18 upbm affinity estimate (log intensity, higher = more binding, comparable within an allelic series)"
same,binding signal,NKX2-5 [7],"8.66 upbm affinity estimate (log intensity, higher = more binding, comparable within an allelic series)"
CCGCCTCC,binding signal,NKX2-5 [1],"8.96 upbm affinity estimate (log intensity, higher = more binding, comparable within an allelic series)"
same,binding signal,PRRX1,"9.25 upbm affinity estimate (log intensity, higher = more binding, comparable within an allelic series)"
same,binding signal,NKX2-5 [7],"9 upbm affinity estimate (log intensity, higher = more binding, comparable within an allelic series)"
GTCTAGAC,binding signal,NKX2-5 [1],"9.21 upbm affinity estimate (log intensity, higher = more binding, comparable within an allelic series)"
same,binding signal,PRRX1,"9.59 upbm affinity estimate (log intensity, higher = more binding, comparable within an allelic series)"
same,binding signal,NKX2-6 [4],"10.1 upbm affinity estimate (log intensity, higher = more binding, comparable within an allelic series)"
same,binding signal,NKX2-6 [5],"9.52 upbm affinity estimate (log intensity, higher = more binding, comparable within an allelic series)"
same,binding signal,NKX2-5 [7],"9.52 upbm affinity estimate (log intensity, higher = more binding, comparable within an allelic series)"
CCCTGGCC,binding signal,NKX2-5 [1],"8.8 upbm affinity estimate (log intensity, higher = more binding, comparable within an allelic series)"
same,binding signal,HOXA2 [9],"6.94 upbm affinity estimate (log intensity, higher = more binding, comparable within an allelic series)"
same,binding signal,HOXA2 [10],"10.1 upbm affinity estimate (log intensity, higher = more binding, comparable within an allelic series)"
same,binding signal,HOXA2 [11],"10.4 upbm affinity estimate (log intensity, higher = more binding, comparable within an allelic series)"
same,binding signal,HOXA2 [12],"6.83 upbm affinity estimate (log intensity, higher = more binding, comparable within an allelic series)"
same,binding signal,NKX2-5 [7],"8.75 upbm affinity estimate (log intensity, higher = more binding, comparable within an allelic series)"
GCGGCCCA,binding signal,NKX2-5 [1],"8.95 upbm affinity estimate (log intensity, higher = more binding, comparable within an allelic series)"
same,binding signal,NKX2-5 [7],"8.97 upbm affinity estimate (log intensity, higher = more binding, comparable within an allelic series)"
CAGCGGCC,binding signal,NKX2-5 [1],"8.81 upbm affinity estimate (log intensity, higher = more binding, comparable within an allelic series)"
same,binding signal,HOXA2 [9],"7.12 upbm affinity estimate (log intensity, higher = more binding, comparable within an allelic series)"
same,binding signal,HOXA2 [10],"10.2 upbm affinity estimate (log intensity, higher = more binding, comparable within an allelic series)"
same,binding signal,HOXA2 [11],"10.4 upbm affinity estimate (log intensity, higher = more binding, comparable within an allelic series)"
same,binding signal,HOXA2 [12],"7.19 upbm affinity estimate (log intensity, higher = more binding, comparable within an allelic series)"
same,binding signal,NKX2-5 [7],"8.82 upbm affinity estimate (log intensity, higher = more binding, comparable within an allelic series)"
TCACTTAA,binding signal,NKX2-5 [1],"12.2 upbm affinity estimate (log intensity, higher = more binding, comparable within an allelic series)"
same,binding signal,HOXB6 [13],"9.72 upbm affinity estimate (log intensity, higher = more binding, comparable within an allelic series)"
same,binding signal,NKX2-6 [4],"13.4 upbm affinity estimate (log intensity, higher = more binding, comparable within an allelic series)"
same,binding signal,NKX2-6 [5],"10.6 upbm affinity estimate (log intensity, higher = more binding, comparable within an allelic series)"
same,binding signal,NKX2-5 [7],"12.3 upbm affinity estimate (log intensity, higher = more binding, comparable within an allelic series)"
same,binding signal,HOXB6 [14],"10.7 upbm affinity estimate (log intensity, higher = more binding, comparable within an allelic series)"
CGCCTACC,binding signal,NKX2-5 [1],"8.86 upbm affinity estimate (log intensity, higher = more binding, comparable within an allelic series)"
same,binding signal,PRRX1,"9.18 upbm affinity estimate (log intensity, higher = more binding, comparable within an allelic series)"
same,binding signal,NKX2-5 [7],"8.84 upbm affinity estimate (log intensity, higher = more binding, comparable within an allelic series)"
GACACTTA,binding signal,NKX2-5 [1],"12.7 upbm affinity estimate (log intensity, higher = more binding, comparable within an allelic series)"
same,binding signal,NKX2-4 [2],"12.8 upbm affinity estimate (log intensity, higher = more binding, comparable within an allelic series)"
same,binding signal,NKX2-6 [3],"11.8 upbm affinity estimate (log intensity, higher = more binding, comparable within an allelic series)"
same,binding signal,NKX2-6 [4],"13.6 upbm affinity estimate (log intensity, higher = more binding, comparable within an allelic series)"
same,binding signal,NKX2-4 [15],"12.9 upbm affinity estimate (log intensity, higher = more binding, comparable within an allelic series)"
same,binding signal,NKX2-6 [5],"11.1 upbm affinity estimate (log intensity, higher = more binding, comparable within an allelic series)"
same,binding signal,NKX3-2 [6],"12.8 upbm affinity estimate (log intensity, higher = more binding, comparable within an allelic series)"
same,binding signal,NKX2-5 [7],"12.6 upbm affinity estimate (log intensity, higher = more binding, comparable within an allelic series)"
same,binding signal,NKX3-2 [8],"12.9 upbm affinity estimate (log intensity, higher = more binding, comparable within an allelic series)"
GGCAGGAC,binding signal,NKX2-5 [1],"8.66 upbm affinity estimate (log intensity, higher = more binding, comparable within an allelic series)"
same,binding signal,PRRX1,"9.23 upbm affinity estimate (log intensity, higher = more binding, comparable within an allelic series)"
same,binding signal,NKX2-5 [7],"8.83 upbm affinity estimate (log intensity, higher = more binding, comparable within an allelic series)"
